Most compounds without a hit are left out; they make up all but 3.4% or so of the library.
SIRT5 block: blocks human SIRT5 desuccinylation of peptide; inhibition, % at 15 µM; actives 1.1% (n = 330,000); Purified SirT5, succinyl-peptide AMC, trypsin-coupled fluorescence; Q9NXA8; in the data active = inhibition above about 15%; inconclusive = no clear call, values can overlap the other calls
Target sequence (Q9NXA8 whole entry, looked up): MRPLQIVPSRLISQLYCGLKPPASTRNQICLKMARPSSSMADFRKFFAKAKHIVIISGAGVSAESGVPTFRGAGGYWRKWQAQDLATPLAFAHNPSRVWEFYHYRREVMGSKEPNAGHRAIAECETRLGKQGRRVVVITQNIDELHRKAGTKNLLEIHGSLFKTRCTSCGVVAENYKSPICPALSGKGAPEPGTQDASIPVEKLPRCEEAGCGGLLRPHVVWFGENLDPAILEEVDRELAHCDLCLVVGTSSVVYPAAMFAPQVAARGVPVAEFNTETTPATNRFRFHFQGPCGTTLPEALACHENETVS
PGC1a acetyl inh: PGC1a acetylation modulation, inhibitor mode. U2OS PGC1a acetylation, AlphaScreen anti-acetyl-lysine; with virally co-expressed GCN5 acetyltransferase. inhibition, % at 15.6 µM. actives 0.17% (n = 350,000);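 active = every replicate shows inhibition of at least 40%; inconclusive = mean inhibition at least 40% but some replicate below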;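 note: 0% = neutral control wells and 100% = positive control wells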
rRNA inh HTS: selective bacterial rRNA inhibition in E. coli | E. coli WT GFP vs humanized-ribosome RFP mutants, fluorescence, 24 h; hits give low values; DMSO median 0, no signal -100 | GFP signal change (wild-type ribosome), % (concentration not given with the values) | actives 1.6% (n = 350,000);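 active = significant combined selectivity score with lowered wild-type GFP, culture density cut under 30%, mutant RFP and density less affected; inactive = any of these conditions unmet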
PAX8 inh HTS: lowers PAX8-driven luciferase in RMG-I cells; inhibition, % at 12.6 µM; RMG-I TPO-luciferase reporter, SteadyGlo, 24 h; AID 652154; actives 1.2% (n = 360,000);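 active = mean replicate inhibition at least 60% with every replicate also reaching 60%; inconclusive = only one of the two criteria is met; inactive = mean below 60% and not all replicates reaching 60%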;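 note: luciferase light reporting Pax8 driven TPO promoter activity; plate controls were median of neutral control wells for no effect and mitoxantrone controls for full effect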
LGR2 antag: blocks bursicon-induced cAMP signaling via Drosophila LGR2; HEK293 LGR2, CRE-luciferase, bursicon-stimulated, 4 h; inhibition, % at 9.99 µM; actives 0.35% (n = 380,000); AID 720647;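 active = drop in luminescence signal, shown as inhibition above about 50% in the replicate tests, limit read from the data, passing the limit was not always enough; inconclusive = probably only some replicates passing the limit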;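 note: agonist challenge used bursicon conditioned medium at about half maximal strength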
EWS-Fli block: EWS/Fli transcriptional activity inhibition; A673 NR0B1-luciferase reporter, viability-normalised; inhibition, % at 12.6 µM; actives 0.67% (n = 350,000); AID 651661;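 active = mean inhibition of at least 50% after viability correction, with every replicate also passing that limit; inconclusive = mean reaches 50% but only one of two replicates passes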;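 note: firefly luciferase signal divided by Alamar Blue viability fluorescence both relative to DMSO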
An asterisk follows results filed as active; ? = inconclusive; . = not tested or not shown; ! = not confirmed by another sample.

SMILES	SIRT5 block	PGC1a acetyl inh	rRNA inh HTS	PAX8 inh HTS	LGR2 antag	EWS-Fli block
C[C@@H]1CN([C@@H](C)CO)C(=O)c2cc(NC(=O)NC3CCCCC3)ccc2O[C@H]1CN(C)CC1CCCCC1	3	0	8	12	4	-6
COC(=O)c1cc(=O)n(Cc2ccc(OC)c(OC)c2)c(=Nc2ccc(F)cc2)s1	8	12	-4	41	62*	3
Cc1cc(=O)n2c3c(c4c(cc13)c(CN(C)C)cc(=O)n4C)OC2	2	11	-56	104*	105*	?
COc1ccc(NC(=O)Nc2cccc3c2O[C@@H](CN(C)C(=O)Nc2cccc4ccccc24)[C@H](C)CN([C@@H](C)CO)C3=O)cc1	.	0	1	-44	-5	-4
O=C(C1CCOCC1)N1C[C@H]2[C@@H](c3ccccc31)[C@@H](CO)N2C(=O)Cc1ccccc1	-1	9	4	-16	-3	0
CC(=O)C12OC1CC1C3CCC4=CC(=O)CCC4(C)C3CCC12C (stereo not drawn)	1	.	-23*	-9	1	8
COc1ccc(C(=O)/C=C/C(=O)N(CC(=O)NC2CCCCC2)Cc2ccccc2)c(O)c1	-5	7	-3	?	100*	83*
C#CCOCCOCCOCCNc1nc(N2CCN(C(=O)CCCCCCCCCCNC(=O)Cn3cc(C[C@@H](C)O)nn3)CC2)nc(N2CCN(C(=O)CCCCCCCCCCNC(=O)[C@@H](CCC(=O)O)n3cc(CCCCCN)nn3)CC2)n1	3	-3	-2	-4	.	6
Cc1ccccc1-c1ccccc1[C@@H]1[C@H](C#N)N(C(=O)c2cccc(F)c2)[C@H]1CO	2	-6	1	.	11	2
C[C@H](CO)N1C[C@H](C)[C@@H](CN(C)Cc2ccc(-c3ccccc3)cc2)Oc2ccc(NC(=O)CCCCCC(=O)Nc3ccccc3N)cc2CC1=O	1	14	1	1	-36	-11
O=C(Nc1ccccc1)c1ccc(-c2ccc([N+](=O)[O-])cc2)o1	-2	.	-11	-71	-20	-97
O=S(=O)(c1ccccc1F)N1CC[C@@H]2[C@H]1c1cc(-c3cccc(F)c3)ccc1N[C@@H]2CO	.	-17	-12	100*	97*	29
C[C@@H]1CN([C@H](C)CO)C(=O)c2cccc(NC(=O)Nc3ccccc3)c2O[C@H]1CN(C)Cc1ccc(C(=O)Nc2ccccc2N)cc1	0	-5	-6	33	7	47
COc1ccccc1N1CCN(C(=O)c2cn(Cc3ccccc3)nc2-c2cccnc2)CC1	-2	15	-1	5	-12	-7
O=S(=O)(c1ccc(F)cc1)N1CCCCN2[C@H](C1)[C@H](c1ccc(-c3ccccc3F)cc1)[C@@H]2CO	17*	-6	.	11	.	6
C[C@H](CO)N1C[C@H](C)[C@H](CN(C)Cc2ccc(Oc3ccccc3)cc2)Oc2ccc(NC(=O)Nc3ccc(C(F)(F)F)cc3)cc2C1=O	8	-14	5	.	3	56*
CCn1nc(C(=O)Nc2cccc(S(=O)(=O)N3CCCC3)c2)c2ccccc2c1=O	-4	.	-27*	15	-15	3
c1coc(-c2nc3ccccc3nc2-c2ccco2)c1	-13	3	-28*	.	-6	-3
CNC(=O)C[C@H]1CC[C@H]2[C@@H](COc3ccc(NC(=O)c4cccs4)cc3C(=O)N2C)O1	.	9	1	-2	-1	7
CCCCCC(=O)Nc1cccc(C2=NOC3(C2)C[C@H](C(N)=O)N(C(=O)c2ccccc2)C3)c1 (stereo partly drawn)	.	.	.	-4	9	4
Cc1ccc(-c2ccc(C3[C@H]4CNC[C@@H]3N4C(=O)Nc3ccc(F)cc3)cc2)cc1 (stereo partly drawn)	6	-1	-60	-18	-14	62*!
COc1cc(C(=O)NCC(=O)N2CCN(S(=O)(=O)c3cc(C)ccc3C)CC2)cc(OC)c1OC	0	.	-12	3	16	54*
O=[N+]([O-])c1ccc(N2CCCC2)nc1N1CCCC1	1	-2	-43	11	-18	0
O=C(c1ccccc1)N1CC(=O)N2[C@H](C1)[C@@H](c1ccc(C#CCC3CCCC3)cc1)[C@@H]2CO	7	-7	1	.	5	.
CCCNC(=O)N1CC2(CCN(Cc3cccnc3)CC2)c2c(n(C)c3cc(OC)ccc23)[C@@H]1CO	2	2	1	.	-9	-5
SMILES	SIRT5 block	PGC1a acetyl inh	rRNA inh HTS	PAX8 inh HTS	LGR2 antag	EWS-Fli block
COc1cc(OC)cc(-c2nnc(SCc3c(F)cccc3Cl)o2)c1	-3	4	-28*	.	-29	-41
CN(C(=O)c1cccc(NC(=O)Cc2ccc(NC(=O)C3CCN(C(=O)C4CCC4)CC3)cc2)c1)C1CC1	23*	1	4	-5	7	-1
CCOC(=O)N1CCC(N(CCOC)C(=S)Nc2cccc(SC)c2)CC1	1	-3	-23*	-6	-6	0
CCC(C)(C)c1ccc(OCCCC[n+]2cccc(C)c2)c(C(C)(C)CC)c1	-1	.	-59	71*	.	0
Cc1ccc(NC2=C(C(=O)c3ccccc3)N(C)S(=O)(=O)c3ccccc32)cc1	.	-19	.	27	.	.
CN1c2ccc(-c3ccccc3)cc2[C@H]2[C@H](CCN2C(=O)c2ccncc2)[C@@H]1CO	2	3	0	-26	12	3
CN(C)C(=O)c1ccc(-c2ccc(C3[C@@H]4CN(C(=O)Cc5ccccc5)C[C@H]3N4)cc2)cc1 (stereo partly drawn)	17*!	11	2	-1	5	-5
Cc1cccc(CNc2ncnc3ccc(-c4ccc5c(c4)OCCO5)cc23)c1	-6	-10	-21	80*	26	22
O=C(NCC[C@H]1CC[C@@H](NC(=O)c2cccnc2)[C@H](CO)O1)Nc1ccc(C(F)(F)F)cc1	0	5	-3	17	0	-10
CCOC(=O)c1c(C)[nH]c(C)c1S(=O)(=O)NCC1CCN(Cc2cccc(Cl)c2)CC1	16*	9	1	12	-2	.
CCc1ccc(NC2=CC(=O)C(=O)c3ccccc32)cc1	2	.	-24*	-103	-66	-38
CC(=O)Oc1ccc2c(=O)c(Oc3ccccc3)c(C)oc2c1OC(C)=O	-2	-9	-17*	11	11	17
O=C(Nc1ccccc1F)N1CCCCN2[C@H](CO)[C@H](c3ccc(C#Cc4cccnc4)cc3)[C@H]2C1	4	4	-9	-16	11	10
O=C(O)c1ccc(S(=O)(=O)c2ccc3c(c2)C(=O)N(c2ccc(O)cc2)C3=O)cc1	-1	5	-36*	7	-2	0
CN1C(=O)c2cc(NC(=O)Nc3cccc(Cl)c3)ccc2OC[C@@H]2O[C@@H](CC(=O)NCCc3ccncc3)CC[C@H]21	0	-3	0	74*	7	-16
CCN(CC)C(=O)c1ccc2c(=O)n(CCOC)c(=S)[nH]c2c1	.	9	.	.	.	.
